For some assays here: Results with a measured potency or affinity are listed apart.
Assays:
Parameters in all cases: scale not given: direction of the effect not stated beside the values
[1] = target: Protein translocase subunit SecA (Escherichia coli (strain K12)) (UniProt P10408); experiment: Assay to Identify E. coli SecA ATPase Inhibitors; assay type: functional; conditions: 30 µM
[2] = target: T1, Ubiquitin-activating enzyme e1, putative (Leishmania donovani (strain BPK282A1)) (UniProt E9BSI1); experiment: Leishmania donovani Ubiquitin Activating Enzyme (LdE1); assay type: functional; conditions: 30 µM
T1 sequence (whole entry): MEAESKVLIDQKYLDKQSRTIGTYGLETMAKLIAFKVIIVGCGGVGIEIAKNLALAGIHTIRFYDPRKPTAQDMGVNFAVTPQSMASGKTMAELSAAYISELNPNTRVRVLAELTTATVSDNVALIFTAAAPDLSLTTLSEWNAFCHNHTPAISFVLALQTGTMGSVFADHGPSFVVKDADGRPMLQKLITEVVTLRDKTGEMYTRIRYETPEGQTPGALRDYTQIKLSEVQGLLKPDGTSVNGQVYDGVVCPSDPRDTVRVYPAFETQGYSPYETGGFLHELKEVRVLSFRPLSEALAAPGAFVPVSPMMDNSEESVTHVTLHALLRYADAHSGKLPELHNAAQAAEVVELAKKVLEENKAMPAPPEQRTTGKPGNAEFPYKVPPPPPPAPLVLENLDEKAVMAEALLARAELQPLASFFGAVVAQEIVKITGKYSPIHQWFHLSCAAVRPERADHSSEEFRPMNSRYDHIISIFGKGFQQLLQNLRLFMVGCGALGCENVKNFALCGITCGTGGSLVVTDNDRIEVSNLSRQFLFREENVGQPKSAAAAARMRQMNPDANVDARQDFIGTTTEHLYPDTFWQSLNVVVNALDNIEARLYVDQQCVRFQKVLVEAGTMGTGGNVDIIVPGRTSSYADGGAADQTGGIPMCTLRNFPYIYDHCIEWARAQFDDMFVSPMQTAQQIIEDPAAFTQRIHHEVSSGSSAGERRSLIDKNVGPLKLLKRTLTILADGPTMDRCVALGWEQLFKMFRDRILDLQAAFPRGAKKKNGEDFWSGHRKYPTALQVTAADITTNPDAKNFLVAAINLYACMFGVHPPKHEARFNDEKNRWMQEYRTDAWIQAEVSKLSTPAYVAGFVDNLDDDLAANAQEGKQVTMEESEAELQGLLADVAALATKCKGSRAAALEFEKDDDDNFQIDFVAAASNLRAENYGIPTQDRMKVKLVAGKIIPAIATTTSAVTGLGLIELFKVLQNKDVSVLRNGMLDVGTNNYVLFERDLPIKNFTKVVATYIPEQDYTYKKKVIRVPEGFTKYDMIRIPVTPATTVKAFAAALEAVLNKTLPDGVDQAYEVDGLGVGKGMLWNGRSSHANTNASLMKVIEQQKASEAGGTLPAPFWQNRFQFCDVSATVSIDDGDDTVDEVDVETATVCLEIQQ

[3] = target: AMP-activated protein kinase, AMPK (Homo sapiens) (UniProt P54646+O43741+P54619+Q9UGJ0+Q9Y478+Q13131+Q9UGI9); experiment: AMP-dependent Kinase enzyme assay. An in vitro enzyme assay that detects ADP turnover that is directly proportional to AMPK activity. This uses naive AMPK that is activated during the assay with MK-8722; assay type: functional; conditions: 30 µM
[4] = target: Sialic acid-binding Ig-like lectin 9 (Homo sapiens) (UniProt Q9Y336); experiment: Hs-Siglec9 ALPHAscreen SOP 20170721; conditions: 10 µM
Sequence of Sialic acid-binding Ig-like lectin 9 (Homo sapiens) (Q9Y336 whole entry): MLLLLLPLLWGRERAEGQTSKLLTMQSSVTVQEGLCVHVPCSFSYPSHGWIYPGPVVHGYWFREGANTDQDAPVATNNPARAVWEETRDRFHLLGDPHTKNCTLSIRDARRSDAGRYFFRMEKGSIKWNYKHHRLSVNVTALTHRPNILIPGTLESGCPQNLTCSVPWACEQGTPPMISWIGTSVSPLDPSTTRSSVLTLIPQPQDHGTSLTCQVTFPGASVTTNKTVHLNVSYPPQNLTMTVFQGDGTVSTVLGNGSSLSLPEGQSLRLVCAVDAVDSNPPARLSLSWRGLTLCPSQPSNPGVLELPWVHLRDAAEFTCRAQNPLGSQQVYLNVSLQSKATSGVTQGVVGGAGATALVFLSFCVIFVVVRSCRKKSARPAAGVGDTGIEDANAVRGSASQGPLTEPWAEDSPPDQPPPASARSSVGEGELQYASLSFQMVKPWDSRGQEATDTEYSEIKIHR

[5] = test system: Trypanosoma cruzi; experiment: Trypanosoma cruzi phosphomannomutase and mannose-1-phosphate guanylyltransferase assay; assay type: functional; conditions: 10 µM
[6] = target: T2, Arginase-2, mitochondrial (Homo sapiens) (UniProt P78540); experiment: in vitro enzyme assay to detect the production of urea directly proportional to the activity of Arginase II; assay type: functional; conditions: 33.3 µM; also: in the data most compounds retested in dose-response had high values
T2 sequence (whole entry): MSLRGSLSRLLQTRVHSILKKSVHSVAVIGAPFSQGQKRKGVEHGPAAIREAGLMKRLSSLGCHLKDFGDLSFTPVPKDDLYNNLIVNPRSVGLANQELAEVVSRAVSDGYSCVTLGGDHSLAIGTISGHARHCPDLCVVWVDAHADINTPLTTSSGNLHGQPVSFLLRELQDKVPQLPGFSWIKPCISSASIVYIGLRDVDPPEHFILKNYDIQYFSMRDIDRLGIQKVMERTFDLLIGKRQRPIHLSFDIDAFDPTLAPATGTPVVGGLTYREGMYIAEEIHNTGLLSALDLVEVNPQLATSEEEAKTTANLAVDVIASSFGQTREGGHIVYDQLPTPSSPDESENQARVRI

[7] = target: T3, Proteasome subunit beta (Trypanosoma cruzi) (UniProt O96673); experiment: Trypanosoma cruzi proteasome chymotrypsin-like activity (TcProtChymo) assay.; also: in the data most compounds retested in dose-response had high values; assay type: functional; conditions: 9.37 µM
T3 sequence (whole entry): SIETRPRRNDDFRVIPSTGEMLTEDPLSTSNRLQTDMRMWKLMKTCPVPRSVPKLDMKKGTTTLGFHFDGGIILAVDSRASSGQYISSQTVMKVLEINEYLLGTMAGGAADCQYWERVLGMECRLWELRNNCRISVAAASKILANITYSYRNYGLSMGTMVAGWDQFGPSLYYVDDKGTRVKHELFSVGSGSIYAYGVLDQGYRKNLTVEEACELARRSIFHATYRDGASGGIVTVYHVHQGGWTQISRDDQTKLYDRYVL

[8] = organism: Homo sapiens; experiment: To identify inhibition of the IFN signalling (Jak-Stat) pathway via expression of an eGFP reporter gene under the control of an IFN-stimulated response element (ISRE) containing MxA promoter.; assay type: functional; conditions: 30 µM
[9] = target: T4, Tyrosyl-tRNA synthetase, putative (Trypanosoma cruzi (strain CL Brener)) (UniProt Q4DSP6); experiment: Trypanosoma cruzi tyrosyl tRNA synthetase (TcYRS) _High Tyrosine SOP; assay type: functional; conditions: 30 µM; also: in the data most compounds retested in dose-response had high values
T4 sequence (whole entry): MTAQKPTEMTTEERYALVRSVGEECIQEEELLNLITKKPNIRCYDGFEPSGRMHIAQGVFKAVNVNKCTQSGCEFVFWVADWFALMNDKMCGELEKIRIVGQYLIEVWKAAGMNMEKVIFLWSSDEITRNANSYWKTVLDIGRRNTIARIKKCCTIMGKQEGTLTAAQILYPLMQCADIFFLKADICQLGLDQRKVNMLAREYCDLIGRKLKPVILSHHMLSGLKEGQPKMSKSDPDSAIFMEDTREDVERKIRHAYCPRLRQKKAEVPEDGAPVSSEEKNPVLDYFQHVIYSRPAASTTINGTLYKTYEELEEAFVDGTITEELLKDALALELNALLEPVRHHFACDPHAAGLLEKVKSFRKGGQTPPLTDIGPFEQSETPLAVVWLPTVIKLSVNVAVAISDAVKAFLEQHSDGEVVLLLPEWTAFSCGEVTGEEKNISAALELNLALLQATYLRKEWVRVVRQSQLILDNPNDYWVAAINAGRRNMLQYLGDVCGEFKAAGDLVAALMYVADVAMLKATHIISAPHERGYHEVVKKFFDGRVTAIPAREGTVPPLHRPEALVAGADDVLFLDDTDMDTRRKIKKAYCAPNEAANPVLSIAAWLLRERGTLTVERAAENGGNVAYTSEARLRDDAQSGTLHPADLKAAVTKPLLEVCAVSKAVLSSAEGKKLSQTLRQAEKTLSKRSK

[10] = target: T4, Tyrosyl-tRNA synthetase, putative (Trypanosoma cruzi (strain CL Brener)); experiment: Trypanosoma cruzi tyrosyl tRNA synthetase (TcYRS) SOP; assay type: functional; conditions: 30 µM
[11] = target: Chromo domain-containing protein 1 (Saccharomyces cerevisiae (strain ATCC 204508 / S288c) (Baker's yeast)) (UniProt P32657); experiment: ScCHD-1 Enzyme Inhibition Assay; assay type: functional; conditions: 30 µM; also: in the data most compounds retested in dose-response had high values
Sequence of Chromo domain-containing protein 1 (Saccharomyces cerevisiae (strain ATCC 204508 / S288c) (Baker's yeast)) (P32657 whole entry, the tested form may be a part): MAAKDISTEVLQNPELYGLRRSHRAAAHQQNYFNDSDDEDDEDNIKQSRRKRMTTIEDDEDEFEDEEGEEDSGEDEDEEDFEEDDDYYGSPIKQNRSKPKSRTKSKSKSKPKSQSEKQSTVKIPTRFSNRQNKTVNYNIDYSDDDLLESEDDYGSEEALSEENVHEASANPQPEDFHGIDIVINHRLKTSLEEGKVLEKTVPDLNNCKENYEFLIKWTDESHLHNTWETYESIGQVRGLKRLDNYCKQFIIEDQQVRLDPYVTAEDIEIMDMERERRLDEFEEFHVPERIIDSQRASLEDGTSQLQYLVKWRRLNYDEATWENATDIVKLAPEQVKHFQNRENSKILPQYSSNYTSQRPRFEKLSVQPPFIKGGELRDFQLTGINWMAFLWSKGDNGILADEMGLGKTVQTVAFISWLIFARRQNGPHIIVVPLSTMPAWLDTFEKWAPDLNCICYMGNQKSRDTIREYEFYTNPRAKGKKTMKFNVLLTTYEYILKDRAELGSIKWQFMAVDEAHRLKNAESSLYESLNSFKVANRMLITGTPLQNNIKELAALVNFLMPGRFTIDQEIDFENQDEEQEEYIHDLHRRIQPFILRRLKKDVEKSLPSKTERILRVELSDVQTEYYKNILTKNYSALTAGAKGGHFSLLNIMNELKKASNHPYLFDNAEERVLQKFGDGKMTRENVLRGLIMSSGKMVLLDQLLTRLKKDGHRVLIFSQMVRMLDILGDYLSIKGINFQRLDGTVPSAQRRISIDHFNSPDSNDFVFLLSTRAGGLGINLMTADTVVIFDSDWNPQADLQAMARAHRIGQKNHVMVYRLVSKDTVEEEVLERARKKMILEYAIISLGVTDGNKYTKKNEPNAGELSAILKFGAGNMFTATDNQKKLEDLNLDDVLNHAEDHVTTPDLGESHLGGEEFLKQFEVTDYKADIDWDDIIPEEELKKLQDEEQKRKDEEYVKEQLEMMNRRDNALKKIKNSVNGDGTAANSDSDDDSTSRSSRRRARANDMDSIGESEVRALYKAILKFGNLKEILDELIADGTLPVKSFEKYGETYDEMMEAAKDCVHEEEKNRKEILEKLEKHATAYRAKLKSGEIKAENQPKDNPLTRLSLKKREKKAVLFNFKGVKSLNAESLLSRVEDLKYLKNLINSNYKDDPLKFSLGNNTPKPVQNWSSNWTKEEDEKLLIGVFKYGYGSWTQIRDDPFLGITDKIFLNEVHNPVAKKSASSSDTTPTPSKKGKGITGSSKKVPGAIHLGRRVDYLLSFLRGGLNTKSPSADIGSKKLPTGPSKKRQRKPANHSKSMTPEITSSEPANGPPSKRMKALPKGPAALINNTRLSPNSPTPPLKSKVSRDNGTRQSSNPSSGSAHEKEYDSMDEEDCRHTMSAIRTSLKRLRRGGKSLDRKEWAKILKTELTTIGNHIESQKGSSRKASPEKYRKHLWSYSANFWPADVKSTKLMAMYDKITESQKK

Sequence of Protein translocase subunit SecA (Escherichia coli (strain K12)) (P10408 whole entry): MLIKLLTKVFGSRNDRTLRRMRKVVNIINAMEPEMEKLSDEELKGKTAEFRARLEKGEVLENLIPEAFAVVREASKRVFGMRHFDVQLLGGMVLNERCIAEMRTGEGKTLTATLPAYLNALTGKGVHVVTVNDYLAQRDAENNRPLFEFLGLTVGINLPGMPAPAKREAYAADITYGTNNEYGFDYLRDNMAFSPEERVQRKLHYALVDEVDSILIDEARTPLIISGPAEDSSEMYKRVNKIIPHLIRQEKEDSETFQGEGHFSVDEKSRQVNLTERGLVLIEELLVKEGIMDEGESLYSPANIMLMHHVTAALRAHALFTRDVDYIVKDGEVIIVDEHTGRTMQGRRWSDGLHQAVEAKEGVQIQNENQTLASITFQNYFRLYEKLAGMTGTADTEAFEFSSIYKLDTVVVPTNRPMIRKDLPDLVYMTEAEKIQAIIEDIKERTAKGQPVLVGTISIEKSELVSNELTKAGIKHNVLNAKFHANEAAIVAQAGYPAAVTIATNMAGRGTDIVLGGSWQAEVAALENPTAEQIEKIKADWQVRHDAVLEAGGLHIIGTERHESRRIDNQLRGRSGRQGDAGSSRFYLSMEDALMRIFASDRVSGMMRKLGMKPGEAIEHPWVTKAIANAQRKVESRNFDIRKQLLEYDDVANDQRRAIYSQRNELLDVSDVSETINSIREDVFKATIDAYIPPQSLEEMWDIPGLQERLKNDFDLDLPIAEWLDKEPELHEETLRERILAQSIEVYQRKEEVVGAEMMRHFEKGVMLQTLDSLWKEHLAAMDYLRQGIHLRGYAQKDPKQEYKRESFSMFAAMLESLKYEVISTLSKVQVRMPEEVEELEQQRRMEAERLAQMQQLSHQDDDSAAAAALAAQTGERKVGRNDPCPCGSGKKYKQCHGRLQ

Row | SMILES | Percent Effect [1] | Percent Effect [2] | Percent Effect [3] | Percent Effect [4] | Percent Effect [5] | Percent Effect [6] | Percent Effect [7] | Percent Effect [8] | Percent Effect [9] | Percent Effect [10] | Percent Effect [11]
1 | CN(C)C(=O)N1C[C@@H]2COC[C@]2(CNS(C)(=O)=O)C1 | -1.78% | -2.7% | 5.5% | 5.41% | -1.27% | 2.87% | 16.8% | -0.0949% | 0% | -5.13% | 3.04%
2 | CN(Cc1ncc[nH]1)CC(c1cccs1)N1CCOCC1 (centres undefined) | -0.354% | 13.5% | -12.7% | -6.28% | 4.92% | -1.29% | 12.4% | 17.4% | 11.9% | 23.2% | -5.94%
3 | CN1CCN(C(=O)[C@@H]2CCO[C@@H]3CCN(c4ncccn4)C[C@@H]32)CC1 | -0.254% | 13.3% | 0.0211% | 0.601% | 2.7% | -48.9% | 8.21% | -18.8% | 7.29% | 17.5% | -7.16%
4 | CCN(CC)CC1CN(CCc2ccccc2)Cc2nccn2C1 (centres undefined) | -3.63% | -2.74% | 1.1% | 4.51% | 3.77% | -1.6% | 1.28% | 2.5% | 7.29% | 8.64% | -0.569%

From ChEMBL document CHEMBL3988442, “University of Dundee, Small-Polar-MMV Screening Library” (2021)
